A number with no mark means an inactive call. For some of these results: Entries with a potency or affinity are not part of this list. Activity calls are given as the source filed them. Unless noted, how the calls were made is not given here.

Assay [1] is described as follows: antimalarial activity against Dd2 strain (AID 2302;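 active means growth inhibition above 50% at the single 2 µM test dose, taken to imply half-maximal potency below 2 µM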;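 further: 0% = DMSO untreated growth and 100% = chloroquine plus artemisinin killed control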). The note with it: P. falciparum Dd2 in RBCs, LDH growth readout, 72 h; at 2 µM; active compounds read high.
Assay [2] in a line: HepG2 cytotoxicity, primary screen, cytotoxicity control for P. falciparum antimalarial project, cell-based, ATP luminescence (AID 2303;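 active means inhibition above 50%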;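 further: 0% = DMSO wells and 100% = digitonin-killed cells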). The note with it: HepG2 viability, 24-48 h, at 10 µM, active compounds read high.
Assay [3] has as its target L-lactate dehydrogenase (Plasmodium falciparum (isolate CDC / Honduras)) (UniProt Q27743). The experiment in a line: PfLDH activity inhibition – cell lysate, 3D7 strain, counter-screen for P. falciparum growth inhibition project (AID 2304).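 Further: 0% = vehicle and 100% = reference inhibitor.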 The conditions noted are these: P. falciparum 3D7 crude extract, LDH APAD/NBT absorbance; at 2 µM; active compounds read high. Background: The purpose of a counterscreen is to sort out artefacts and off-target activity.

The nature of assay [4]: inhibition of 3D7 malaria parasite growth – strain 3D7 (AID 2306).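 Further: 0% = DMSO wells and 100% = chloroquine plus artemisinin control wells.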 The note with it: P. falciparum 3D7 erythrocytic growth, LDH absorbance, 72 h; at 2 µM; active compounds read high.
The target in assay [5] is Calcium-dependent protein kinase 1 (Plasmodium falciparum (isolate 3D7)) (UniProt P62344). The assay is described as follows: PfCDPK1 kinase inhibitors, biochemical, TCAMS library (AID 1159585; cut-off not given, nearly all actives have IC50 up to about 0.98 µM;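 further: inhibitors leave more ATP so luminescence rises with inhibition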). The conditions noted are these: recombinant PfCDPK1, Kinase-Glo ATP depletion luminescence. For orientation: In Kinase-Glo more light means more ATP remaining.
Assay [6] concerns the target Plasmodium falciparum protein kinase 6 (PK6, PF3D7_1337100) (UniProt Q8IDW1). The experiment in a line: PfPK6 kinase inhibitors, biochemical, TCAMS library (AID 1159586). The conditions noted are these: recombinant PfPK6, Kinase-Glo ATP depletion luminescence.
Assay [7] addresses Protein kinase 7 (PK7), Plasmodium falciparum 3D7 (PF3D7_0213400) (UniProt Q7YTF7). The experiment in a line: inhibition of Plasmodium PK7 catalytic activity – biochemical, TCAMS antimalarial set, Kinase-Glo luminescence (AID 1159587). The conditions noted are these: recombinant PfPK7, Kinase-Glo ATP depletion luminescence.
The target of assay [8] is Calcium-dependent protein kinase 4 (Plasmodium falciparum (isolate 3D7)) (UniProt Q8IBS5). The experiment in a line: PfCDPK4 kinase inhibitors, biochemical, TCAMS library (AID 1159588; cut-off not given, nearly all actives have IC50 up to about 0.91 µM). The note with it: recombinant PfCDPK4, Kinase-Glo ATP depletion luminescence.
Calcium-dependent protein kinase 4 (Plasmodium falciparum (isolate 3D7)), sequence (Q8IBS5 whole entry, looked up): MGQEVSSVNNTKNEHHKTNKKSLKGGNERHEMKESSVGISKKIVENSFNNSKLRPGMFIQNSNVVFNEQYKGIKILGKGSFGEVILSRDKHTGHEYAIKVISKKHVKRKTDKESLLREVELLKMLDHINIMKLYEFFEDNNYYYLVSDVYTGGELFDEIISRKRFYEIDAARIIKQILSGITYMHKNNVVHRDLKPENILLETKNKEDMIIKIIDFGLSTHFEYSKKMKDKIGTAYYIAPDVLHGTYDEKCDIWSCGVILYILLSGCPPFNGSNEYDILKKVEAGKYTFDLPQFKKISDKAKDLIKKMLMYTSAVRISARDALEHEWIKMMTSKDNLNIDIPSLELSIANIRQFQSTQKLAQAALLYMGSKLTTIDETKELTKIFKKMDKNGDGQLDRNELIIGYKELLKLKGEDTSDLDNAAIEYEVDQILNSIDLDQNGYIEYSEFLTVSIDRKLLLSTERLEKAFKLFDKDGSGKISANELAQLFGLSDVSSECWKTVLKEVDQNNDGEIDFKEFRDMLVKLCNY

Plasmodium falciparum protein kinase 6 (PK6, PF3D7_1337100), sequence (Q8IDW1 1-305): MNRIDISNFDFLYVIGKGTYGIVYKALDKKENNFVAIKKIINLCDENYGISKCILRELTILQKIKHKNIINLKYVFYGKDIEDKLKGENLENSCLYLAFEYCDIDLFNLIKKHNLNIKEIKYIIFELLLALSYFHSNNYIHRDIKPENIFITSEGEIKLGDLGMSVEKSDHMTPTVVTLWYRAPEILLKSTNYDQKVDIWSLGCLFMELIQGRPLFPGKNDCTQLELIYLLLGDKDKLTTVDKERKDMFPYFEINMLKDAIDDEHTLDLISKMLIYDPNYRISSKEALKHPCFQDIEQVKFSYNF
L-lactate dehydrogenase (Plasmodium falciparum (isolate CDC / Honduras)), sequence (Q27743 whole entry, looked up): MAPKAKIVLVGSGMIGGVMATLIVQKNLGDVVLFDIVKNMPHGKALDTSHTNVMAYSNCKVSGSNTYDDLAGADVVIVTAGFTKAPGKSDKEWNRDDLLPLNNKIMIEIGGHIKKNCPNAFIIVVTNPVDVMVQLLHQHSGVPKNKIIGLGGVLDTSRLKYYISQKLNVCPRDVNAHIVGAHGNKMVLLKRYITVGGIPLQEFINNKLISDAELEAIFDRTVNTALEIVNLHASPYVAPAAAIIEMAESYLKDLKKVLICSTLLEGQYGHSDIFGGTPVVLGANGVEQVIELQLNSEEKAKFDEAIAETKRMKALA
Protein kinase 7 (PK7), Plasmodium falciparum 3D7 (PF3D7_0213400), sequence (Q7YTF7 1-343): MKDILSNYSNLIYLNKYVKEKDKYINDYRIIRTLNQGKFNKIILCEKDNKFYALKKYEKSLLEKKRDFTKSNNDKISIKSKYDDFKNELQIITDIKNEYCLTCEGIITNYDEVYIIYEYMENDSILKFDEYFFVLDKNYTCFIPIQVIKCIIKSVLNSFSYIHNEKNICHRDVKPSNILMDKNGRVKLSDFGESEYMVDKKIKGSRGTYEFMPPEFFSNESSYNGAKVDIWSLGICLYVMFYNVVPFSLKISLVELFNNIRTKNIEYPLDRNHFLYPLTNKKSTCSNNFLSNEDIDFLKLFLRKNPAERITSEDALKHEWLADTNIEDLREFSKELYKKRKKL
Calcium-dependent protein kinase 1 (Plasmodium falciparum (isolate 3D7)), sequence (P62344 whole entry, looked up): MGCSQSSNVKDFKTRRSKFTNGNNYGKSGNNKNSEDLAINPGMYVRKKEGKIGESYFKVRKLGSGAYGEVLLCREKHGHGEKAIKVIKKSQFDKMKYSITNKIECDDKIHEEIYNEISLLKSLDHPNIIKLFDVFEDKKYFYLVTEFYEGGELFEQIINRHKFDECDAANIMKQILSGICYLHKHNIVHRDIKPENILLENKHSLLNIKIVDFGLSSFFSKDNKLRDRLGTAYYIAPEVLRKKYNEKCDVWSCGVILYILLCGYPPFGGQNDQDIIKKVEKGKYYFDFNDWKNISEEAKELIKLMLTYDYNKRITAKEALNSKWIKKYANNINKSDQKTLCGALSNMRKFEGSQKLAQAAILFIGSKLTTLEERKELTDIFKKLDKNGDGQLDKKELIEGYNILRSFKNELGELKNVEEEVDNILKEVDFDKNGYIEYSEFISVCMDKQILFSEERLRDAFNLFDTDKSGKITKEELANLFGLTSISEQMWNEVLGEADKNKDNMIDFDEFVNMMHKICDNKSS

The inhibition is the drop in the measured response relative to a control, in per cent. On to `Cc1cc(NC(=O)[C@H](CC2CCCCC2)Nc2ccc(C#N)c3ccccc23)ccc1F`, for which the growth inhibition in assay [1] was 99% (active); in assay [4] it was 102% (active). For the same compound, the values for the inhibition in assay [2] and in assay [3] were 21% and -6%, respectively. The result in assay [5], in assay [6], in assay [7] and in assay [8] was inactive.
`Cc1ccc(-c2ccn(Cc3ccc(OCc4ccccc4)cc3)n2)cn1` (tested in a mixture with another compound): the growth inhibition in assay [1] was 92% (active); in assay [4], 93% (active). Also, the figures for the inhibition in assay [2] and in assay [3] were 1% and -3%, respectively. In addition, the outcome in assay [5], in assay [6], in assay [7] and in assay [8] was inactive.
With `CC(=O)N(Cc1nc(-c2cc(C(F)(F)F)cc(C(F)(F)F)c2)cs1)c1c(C)cccc1C`, the figures for the growth inhibition in assay [1] and in assay [4] were 99% (active) and 100% (active), respectively. Also, the inhibition in assay [2] was -2%; in assay [3], 1%. In addition, the outcome in assay [5], in assay [6], in assay [7] and in assay [8] was inactive.
Take `CO/C(=C\C=C\c1cc2cc(Cl)c(Cl)cc2[nH]1)C(=O)NCC(C)(C)CN(C)C`: the growth inhibition in assay [1] was 27%; in assay [4] it was 81% (active). Further, the figures for the inhibition in assay [2] and in assay [3] were 35% and 1%, respectively. Moreover, the result in assay [5], in assay [6], in assay [7] and in assay [8] was inactive.
For `COc1ccc2c(c1)Nc1ccc(Cl)cc1C2N` (stereo not given), the results for the growth inhibition in assay [1] and in assay [4] were 99% (active) and 101% (active), respectively. Further, the inhibition is 16% in assay [2] and 3% in assay [3]. The outcome in assay [5], in assay [6], in assay [7] and in assay [8] was inactive.
Consider `Nc1c2c(nc3ccc(NC(=O)c4ccc([N+](=O)[O-])cc4)cc13)CCCC2`, for which the growth inhibition is 72% (active) in assay [1] and 102% (active) in assay [4]. In addition, the results for the inhibition in assay [2] and in assay [3] were 19% and 0%, respectively. Moreover, the result in assay [5], in assay [6], in assay [7] and in assay [8] was inactive.
As to `Oc1ccccc1CN1CCC2(CCCN(Cc3ccccc3F)C2)C1` (stereo not given), the growth inhibition in assay [1] is 83% (active); in assay [4], 98% (active). The results for the inhibition in assay [2] and in assay [3] were 13% and -2%, respectively. The outcome in assay [5], in assay [6], in assay [7] and in assay [8] was inactive.
For `CC(C)[C@@H](NC(=O)NC1CCC(CCN2[C@@H]3CC[C@H]2CC(OC(=O)C(CO)c2ccccc2)C3)CC1)C(O)(c1ccccc1)c1ccccc1` (stereo not given in full), the growth inhibition in assay [1] is 56% (active); in assay [4], 96% (active). Besides, the inhibition in assay [2] is 19%; in assay [3], 2%. Further, the outcome in assay [5], in assay [6], in assay [7] and in assay [8] was inactive.
Take `Cc1cc2nc(-c3ccc(C(=O)NC4CCN(Cc5ccccc5)CC4)cc3)[nH]c2cc1C`: the growth inhibition in assay [1] is 99% (active); in assay [4], 93% (active). The inhibition was -6% in assay [2] and -5% in assay [3]. Moreover, the outcome in assay [5], in assay [6], in assay [7] and in assay [8] was inactive.
Turning to `CC(CN)OCn1cnc2c(N)ncnc21` (stereo not given), the growth inhibition is 3% in assay [1] and 95% (active) in assay [4]. In addition, the inhibition in assay [2] was 17%; in assay [3] it was 4%. Besides, the outcome in assay [5], in assay [6], in assay [7] and in assay [8] was inactive.
In the case of `N#Cc1ccc(CCNc2nccc(-c3cccc(CN4CCNCC4)c3)n2)cc1`, the growth inhibition in assay [1] is -3%; in assay [4], 83% (active). In addition, the inhibition in assay [2] is 5%; in assay [3] it was 3%. The result in assay [5], in assay [6], in assay [7] and in assay [8] was inactive.
In the case of `CCCNCc1ccc(-c2ccc(CN(CCOC)C(=O)CC3CCCC3=O)cc2)nc1` (stereo not given), the growth inhibition was 9% in assay [1] and 93% (active) in assay [4]. Further, the inhibition in assay [2] was 5%; in assay [3], 3%. In addition, the outcome in assay [5], in assay [6], in assay [7] and in assay [8] was inactive.
As to `COc1ccc2ncc(F)c(CCN3C[C@H](CNCc4ccc5c(c4)OCCO5)[C@H](O)C3)c2n1`, the growth inhibition in assay [1] is 35%; in assay [4] it was 94% (active). Also, the inhibition was 18% in assay [2] and 7% in assay [3]. The outcome in assay [5], in assay [6], in assay [7] and in assay [8] was inactive.
With `c1ccc(CCNc2ccnc(Nc3ccc4n[nH]nc4c3)n2)cc1`, the growth inhibition was 95% (active) in assay [1] and 101% (active) in assay [4]. The figures for the inhibition in assay [2] and in assay [3] were 33% and -4%, respectively. Besides, the outcome in assay [5], in assay [6], in assay [7] and in assay [8] was inactive.
Consider `CN1CCN(c2ccc(Cl)cc2NC(=O)C2COc3ccccc3O2)CC1` (stereo not given), for which the growth inhibition in assay [1] was 44%; in assay [4] it was 99% (active). In addition, the inhibition in assay [2] and in assay [3] was 2% throughout. For the same compound, the result in assay [5], in assay [6], in assay [7] and in assay [8] was inactive.
On to `O=C(/C=C/c1ccc(Cl)c(Cl)c1)N1CCC(CCCN2CCC(c3c[nH]c4ccccc34)CC2)CC1`, for which the growth inhibition was 45% in assay [1] and 101% (active) in assay [4]. Further, the inhibition in assay [2] is 44%; in assay [3] it was -1%. In addition, the result in assay [5], in assay [6], in assay [7] and in assay [8] was inactive.
On to `Cn1nc(C(F)(F)F)c(-c2ccc(F)cc2)c1NC(=O)Nc1ccc(F)cc1`, for which the growth inhibition in assay [1] was 99% (active); in assay [4], 100% (active). For the same compound, the results for the inhibition in assay [2] and in assay [3] were 5% and -2%, respectively. In addition, the outcome in assay [5], in assay [6], in assay [7] and in assay [8] was inactive.
Regarding `O=C(Nc1ccccc1-c1nc2ccccc2s1)C(Cl)(Cl)Cl`, the figures for the growth inhibition in assay [1] and in assay [4] were 99% (active) and 97% (active), respectively. Further, the inhibition in assay [2] is 12%; in assay [3] it was -7%. The result in assay [5], in assay [6], in assay [7] and in assay [8] was inactive.
Take `CN1CCN(c2cc3c(cc2Cl)CCN3C(=O)Nc2ccc(NC(=O)c3ccc(C(F)(F)F)cc3)cc2)CC1`: the growth inhibition in assay [1] is 99% (active); in assay [4] it was 100% (active). The values for the inhibition in assay [2] and in assay [3] were 98% (active) and -4%, respectively. Moreover, the result in assay [5], in assay [6], in assay [7] and in assay [8] was inactive.
As for `O=C(NCCCCN1CCC(c2cccc3ccccc23)CC1)c1ccc(-c2ccc(C(F)(F)F)cn2)cc1`, the growth inhibition in assay [1] is 36%; in assay [4], 91% (active). For the same compound, the values for the inhibition in assay [2] and in assay [3] were 31% and 0%, respectively. The outcome in assay [5], in assay [6], in assay [7] and in assay [8] was inactive.

Values taken from PubChem BioAssay.
